The text below walks through data of PubChem BioAssay (EPA / NIEHS).

The structures appear in SMILES notation. Results filed as inconclusive are left out. Active and inactive are the calls of the source. How the source made its calls, unless noted: active means hit-call score of the fitted dose curve at least 0.9, where 1 is the maximum; inconclusive means response in the unintended direction; inactive means score below 0.9.

In test [1] the target is human Norepinephrine Transporter (NET), SLC6A2 (gene 6530) (UniProt P23975). The test is described as follows: NVS_TR_hNET: NovaScreen (NVS) Transporter Assay for human Norepinephrine Transporter (NET) (AID 2283377).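 Further: cell-free membrane protein extracted from CHO cells expressing human NET.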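 On AC50: displacement of radioligand from human NET seen as loss of scintillation signal.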 The procedure, abridged: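 Scintillation counts of filter-retained radioligand served as the readout, taken 1 h post-dosing in a cell-free CHO-derived system. Test chemicals ran first at 25 uM in duplicate; confirmed hits were retested across concentrations.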
Sequence of human Norepinephrine Transporter (NET), SLC6A2 (gene 6530) (P23975 whole entry, looked up): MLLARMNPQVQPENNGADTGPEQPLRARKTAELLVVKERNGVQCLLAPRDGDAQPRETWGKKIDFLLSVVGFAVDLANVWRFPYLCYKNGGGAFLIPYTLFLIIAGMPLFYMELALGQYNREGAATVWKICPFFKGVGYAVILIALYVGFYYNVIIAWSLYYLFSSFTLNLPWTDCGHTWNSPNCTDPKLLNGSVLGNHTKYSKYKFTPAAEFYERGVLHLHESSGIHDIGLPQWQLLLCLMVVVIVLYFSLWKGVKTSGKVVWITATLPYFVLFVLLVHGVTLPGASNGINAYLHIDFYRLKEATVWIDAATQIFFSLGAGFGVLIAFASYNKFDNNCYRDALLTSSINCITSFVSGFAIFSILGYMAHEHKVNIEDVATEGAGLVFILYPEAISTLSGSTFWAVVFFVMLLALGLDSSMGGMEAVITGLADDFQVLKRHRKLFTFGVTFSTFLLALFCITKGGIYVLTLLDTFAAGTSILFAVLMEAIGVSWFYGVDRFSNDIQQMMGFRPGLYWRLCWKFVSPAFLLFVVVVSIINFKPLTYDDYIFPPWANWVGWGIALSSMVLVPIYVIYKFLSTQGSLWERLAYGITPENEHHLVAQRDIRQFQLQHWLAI

The subject of test [2] is Thyroperoxidase (TPO), gene 54314. The test can be described thus: CCTE_Simmons_AUR_rTPO: CCTE's Amplex UltraRed Assay for Thyroperoxidase (TPO) Inhibition, Simmons Lab (AID 2283662).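 Further: potency for loss of signal meaning inhibition of peroxidase activity.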 The procedure, abridged:
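Endpoint is decreased Amplex UltraRed fluorescence after a 30-min, 37C reaction of rat thyroid microsomes with 300 uM H2O2. Eight test concentrations (5 nM–87.5 uM final) in 0.5% DMSO, three biological replicates each.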

The nature of test [3]: CCTE_Simmons_CellTiterGLO_HEK293T: Viability Assessment in CCTE's Assays for Thyroperoxidase (TPO) Inhibition, Simmons Lab (AID 2283665).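 On AC50: cells exposed to compound for 24 h before readout; actives reduce ATP signal below DMSO vehicle meaning cytotoxicity.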 The essentials:
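HEK293T cells in DMEM with 1% FBS, dosed 24 h at 37C with 8 concentrations, 5 nM–87.5 uM final, 0.5% DMSO. ATP measured by CellTiter Glo luminescence; loss of signal vs DMSO, three biological replicates.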
On the technique in general: Cellular ATP, detected with luciferase, serves as a proxy for viable cell number.

Test [4] concerns the target Luciferin 4-monooxygenase (Photinus pyralis) (UniProt P08659). The test is described as follows: CCTE_Simmons_QuantiLum_inhib_2: CCTE's Firefly Luciferase Inhibition Assay, Simmons Lab (AID 2283767).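 On AC50: potency for inhibitors that lower luciferase luminescence relative to DMSO.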 The essentials:
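Cell-free recombinant firefly luciferase (5 ng/well) in 200mM potassium phosphate with 1 mg/ml BSA, 30 min at 37C with 8 concentrations from 5 nM to 87.5 uM [final], 0.5% DMSO. Luminescence read after D-luciferin (150uM)/dATP (147uM) reagent injection, pH 7.8; triplicates.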

A short description of test [5]: CCTE_Padilla_ZF_Score.General: CCTE's 144 Hour Post-fertilization zebrafish Assay Score for General Malformation, Padilla Lab (AID 2284411; active means hit-call score of the fitted dose curve at least 0.9, where 1 is the maximum; inactive means score below 0.9). The procedure, abridged: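 Wild-type zebrafish embryos were plated singly at 6-8 hpf in 10% Hanks' and exposed in sealed wells at 26C until rinsed on 5 dpf. At 6 dpf two blinded assessors scored mortality, hatching and malformations by stereomicroscopy; gain-of-signal versus DMSO.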

In test [6] the target is rat Thyrotropin Releasing Hormone Receptor (TRH), Trhr (gene 25570) (UniProt Q01717). The test is described as follows: NVS_GPCR_rTRH: NovaScreen (NVS) G Protein-Coupled Receptor Assay for rat Thyrotropin Releasing Hormone Receptor (TRH) (AID 2283329).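 Further: hit means lower bound tracer signal versus DMSO baseline.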 The procedure, abridged: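 Test compounds are screened at 25 uM in duplicate against radioligand binding in rat forebrain membranes, with active pairs followed up over a concentration range. Detection uses filter-based radiodetection after a 4 h exposure.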
Sequence of rat Thyrotropin Releasing Hormone Receptor (TRH), Trhr (gene 25570) (Q01717 whole entry, looked up): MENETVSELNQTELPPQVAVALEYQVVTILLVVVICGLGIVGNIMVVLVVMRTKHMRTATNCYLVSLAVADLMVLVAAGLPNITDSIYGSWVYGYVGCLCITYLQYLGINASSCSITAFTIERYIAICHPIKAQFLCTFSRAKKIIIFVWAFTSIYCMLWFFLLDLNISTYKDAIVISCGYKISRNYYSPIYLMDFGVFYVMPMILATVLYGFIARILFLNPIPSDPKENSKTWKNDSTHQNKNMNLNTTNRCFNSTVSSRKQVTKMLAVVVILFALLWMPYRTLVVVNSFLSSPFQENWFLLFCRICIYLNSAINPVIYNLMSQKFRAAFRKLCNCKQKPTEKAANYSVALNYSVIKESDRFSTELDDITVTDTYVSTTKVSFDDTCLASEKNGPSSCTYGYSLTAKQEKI

Test [7] has as its target human Peroxisome Proliferator-activated Receptor alpha (PPARa), PPARA (gene 5465) (UniProt Q07869). The test can be described thus: NVS_NR_hPPARa: NovaScreen (NVS) Nuclear Receptor Binding Assay for human Peroxisome Proliferator-activated Receptor alpha (PPARa) (AID 2283359).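 Further: activity means loss of TR-FRET signal versus DMSO baseline.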 The essentials: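 Chemicals were first screened in duplicate at 25 uM, and active ones were retested across concentration series. Binding was monitored by TR-FRET one hour after dosing, with decreased signal against DMSO counted as activity.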

Test [8] has as its target human RAR-related Orphan Receptor gamma (RORg), RORC (gene 6097) (UniProt P51449). The test is described as follows: ATG_RORg_TRANS: Attagene TRANS-FACTORIAL HepG2 Assay for human RAR-related Orphan Receptor gamma (RORg) (AID 2283011). The essentials:
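Readout: reporter transcript induction (RT-PCR, fluorescent primer extension, capillary electrophoresis) after 24 h compound exposure of transiently transfected HepG2 cells carrying a RORg-Gal4 chimera and GAL4-UAS reporters; DMSO served as baseline, with increasing signal fitted.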

Test [9] in a line: CCTE_Shafer_MEA_acute_spike_number: CCTE's Neural Acute Assay for Total Number of Spikes, Shafer Lab (AID 2284008; active means hit-call score of the fitted dose curve at least 0.9, where 1 is the maximum; inactive means score below 0.9). The essentials: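 Primary rat cortical neurons on 16-electrode MEA wells; on DIV 13 or 15, 40-min baseline then 40-min recording with compound (0.03-40 uM) at 37 C. Spikes detected at 8x rms noise; percent change versus baseline, DMSO as negative control.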
Test [10] is described as follows: CCTE_Shafer_MEA_acute_firing_rate_mean: CCTE's Neural Acute Assay for Mean Firing Rate, Shafer Lab (AID 2284009; active means hit-call score of the fitted dose curve at least 0.9, where 1 is the maximum; inactive means score below 0.9;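 further: analyzed for loss of signal so actives lower firing rate relative to DMSO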). The essentials: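 Percent change in well-mean firing rate was derived from extracellular spikes detected at 8x rms noise (300-5000 Hz band-pass) before and after a 40-min compound exposure. Cultures were primary rat cortical neurons, tested at 0.03-40 uM.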

Test [11] is described as follows: CCTE_Shafer_MEA_acute_burst_number: CCTE's Neural Acute Assay for Single-Electrode Bursts, Shafer Lab (AID 2284013; active means hit-call score of the fitted dose curve at least 0.9, where 1 is the maximum; inactive means score below 0.9). The procedure, abridged: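 Spontaneous network activity of primary rat cortical neurons was recorded extracellularly on microelectrode arrays at 37 C, with 40-min periods before and during exposure to 0.03-40 uM compound on DIV 13 or 15.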
A short description of test [12]: CCTE_Shafer_MEA_acute_per_burst_spike_number_mean: CCTE's Neural Acute Assay for Average Number of Spikes Per Burst, Shafer Lab (AID 2284015; active means hit-call score of the fitted dose curve at least 0.9, where 1 is the maximum; inactive means score below 0.9;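 further: hits are decreases in mean spikes per burst versus baseline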). The essentials: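 We recorded spontaneous network firing of rat cortical neurons for 40 min before and 40 min during exposure to compound at 0.03-40 uM, at 37 C. Spikes were detected adaptively at 8x rms noise, and the change in average spikes per burst was fitted against DMSO.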

Test [13] in a line: CCTE_Shafer_MEA_acute_interburst_interval_mean: CCTE's Neural Acute Assay for Mean Interburst Interval, Shafer Lab (AID 2284016; active means hit-call score of the fitted dose curve at least 0.9, where 1 is the maximum; inactive means score below 0.9;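 further: percent change of mean interburst interval versus each well's own pre-dose baseline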). The procedure, abridged: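 MEA recording of spontaneous network bursting in primary rat cortical cultures; mean interburst interval was compared before and after a 40-min compound exposure (0.03-40 uM) and expressed as percent change, relative to DMSO.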

The nature of test [14]: CCTE_Shafer_MEA_acute_burst_percentage_mean: CCTE's Neural Acute Assay for Percentage of Spikes in a Burst, Shafer Lab (AID 2284017; active means hit-call score of the fitted dose curve at least 0.9, where 1 is the maximum; inactive means score below 0.9;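 further: curve fitted for loss of signal so potency reflects decreased burst percentage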). The essentials: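 Compounds were tested at 0.03-40 uM on primary rat cortical neuron networks grown over microelectrodes, with at least three wells per compound. Spontaneous firing was recorded for 40 min before and 40 min after dosing, and the change in burst percentage was computed per well.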

Test [15] can be described thus: CCTE_Shafer_MEA_acute_burst_percentage_std: CCTE's Neural Acute Assay for Standard Deviation of Burst Percentage, Shafer Lab (AID 2284018; active means hit-call score of the fitted dose curve at least 0.9, where 1 is the maximum; inactive means score below 0.9;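 further: fitted in the negative direction so actives lower burst percentage SD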). The essentials: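 Value is percent change from baseline in the across-electrode SD of spikes-in-bursts percentage, wells with >/= 10 active electrodes. Acute 40-min exposure to 0.03-40 uM on DIV 13 or 15 rat cortical cultures, recorded at 37 C after 40-min baseline.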

Test [16] has as its target Bile acid receptor (Homo sapiens) (UniProt Q96RI1). The test can be described thus: ATG_IR1_CIS: Attagene CIS-FACTORIAL HepG2 Assay for human Nuclear Receptor Subfamily 1 Group H Member 4 (NR1H4), IR1 submotif (AID 2282946; active means hit-call score of the fitted dose curve at least 0.9, where 1 is the maximum; inactive means score below 0.9). To be noted: IR1 reporter transcription, actives raise or lower the signal. The procedure, abridged:
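Cells (human HepG2) carry transiently transfected cis-promoter reporter transcription units. Compounds are incubated 24 h, total RNA is reverse-transcribed and amplified, and labelled fragments are resolved by capillary electrophoresis. Curves use DMSO as baseline.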

The target is the same in test [17]. The test is described as follows: OT_FXR_FXRSRC1_1440: Odyssey Thera (OT) 24-hour HEK293T Protein-Complementation Assay for Farnesoid X receptor/SRC-1 Co-activator (AID 2283384). The procedure, abridged: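 HEK293T cells, 24 h after chemical dosing. FXR–SRC-1 coactivator interaction read as fluorescence from protein-fragment complementation of a split reporter. Gain of signal fitted against DMSO baseline.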

For test [18] the target is unchanged. The test can be described thus: OT_FXR_FXRSRC1_0480: Odyssey Thera (OT) 8-hour HEK293T Protein-Complementation Assay for Farnesoid X receptor/SRC-1 Co-activator (AID 2283383). The essentials: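 HEK293T protein-fragment complementation assay: FXR and SRC-1 coactivator are fused to reporter fragments, and their interaction restores a fluorescent reporter. Readout was taken 8 h after dosing, with gain of signal fit relative to DMSO.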

The subject of test [19] is TTR (gene 7276). The test can be described thus: CCTE_GLTED_hTTR_0.125uM: CCTE's human Transthyretin (hTTR) Inhibition Assay, with 0.125uM TTR, Great Lakes Toxicology and Ecology Division (GLTED) Lab (AID 2284431; active means hit-call score of the fitted dose curve at least 0.9, where 1 is the maximum; inactive means score below 0.9;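 further: hits lower the fluorescence signal relative to DMSO baseline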). The procedure, abridged:
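Cell-free displacement of the fluorescent probe ANSA from human TTR (0.125uM) after 2 h incubation with test chemical. Fluorescence read at 380 nm excitation/475 nm emission; loss of signal fitted relative to DMSO baseline.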

In test [20] the test system is SERPINA7 (gene 6906). The test is described as follows: CCTE_GLTED_hTBG: CCTE's human Thyroxine-binding Globulin (TBG) Inhibition Assay, Great Lakes Toxicology and Ecology Division (GLTED) Lab (AID 2284343).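 Further: active chemicals lower fluorescence versus DMSO baseline by displacing probe.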 The procedure, abridged:
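Human TBG incubated 2 h with test chemical; displacement of ANSA probe read by fluorescence, 380 nm excitation/475 nm emission. Loss of signal relative to DMSO.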

Sequence of Bile acid receptor (Homo sapiens) (Q96RI1 whole entry, looked up, the tested form may be a part): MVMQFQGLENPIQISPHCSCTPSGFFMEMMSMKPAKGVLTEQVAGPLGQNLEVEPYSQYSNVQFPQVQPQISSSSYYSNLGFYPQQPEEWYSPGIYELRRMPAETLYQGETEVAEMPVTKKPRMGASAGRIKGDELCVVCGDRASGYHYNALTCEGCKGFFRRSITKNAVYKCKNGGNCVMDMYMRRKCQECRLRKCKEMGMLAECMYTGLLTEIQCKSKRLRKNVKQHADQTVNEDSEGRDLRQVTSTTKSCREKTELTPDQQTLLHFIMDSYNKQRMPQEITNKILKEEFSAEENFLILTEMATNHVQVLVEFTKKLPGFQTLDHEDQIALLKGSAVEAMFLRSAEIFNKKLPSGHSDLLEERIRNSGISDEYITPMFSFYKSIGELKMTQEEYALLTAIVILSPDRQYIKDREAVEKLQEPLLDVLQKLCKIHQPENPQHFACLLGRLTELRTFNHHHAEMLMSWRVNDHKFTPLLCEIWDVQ
Sequence of human RAR-related Orphan Receptor gamma (RORg), RORC (gene 6097) (P51449 whole entry, looked up, the tested form may be a part): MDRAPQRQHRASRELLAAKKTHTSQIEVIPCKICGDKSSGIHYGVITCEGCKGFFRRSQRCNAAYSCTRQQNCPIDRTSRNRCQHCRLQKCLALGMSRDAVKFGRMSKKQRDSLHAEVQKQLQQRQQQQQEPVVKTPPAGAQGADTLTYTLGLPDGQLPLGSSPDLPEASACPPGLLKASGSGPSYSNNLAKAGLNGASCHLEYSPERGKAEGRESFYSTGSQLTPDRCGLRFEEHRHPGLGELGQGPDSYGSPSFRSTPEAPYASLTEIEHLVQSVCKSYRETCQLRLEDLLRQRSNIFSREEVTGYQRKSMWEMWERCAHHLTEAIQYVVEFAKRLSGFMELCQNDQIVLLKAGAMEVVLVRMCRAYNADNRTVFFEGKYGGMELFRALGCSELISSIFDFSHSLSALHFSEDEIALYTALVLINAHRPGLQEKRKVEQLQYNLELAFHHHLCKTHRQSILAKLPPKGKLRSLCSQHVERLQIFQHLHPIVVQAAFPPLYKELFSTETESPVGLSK
Sequence of Luciferin 4-monooxygenase (Photinus pyralis) (P08659 whole entry, looked up): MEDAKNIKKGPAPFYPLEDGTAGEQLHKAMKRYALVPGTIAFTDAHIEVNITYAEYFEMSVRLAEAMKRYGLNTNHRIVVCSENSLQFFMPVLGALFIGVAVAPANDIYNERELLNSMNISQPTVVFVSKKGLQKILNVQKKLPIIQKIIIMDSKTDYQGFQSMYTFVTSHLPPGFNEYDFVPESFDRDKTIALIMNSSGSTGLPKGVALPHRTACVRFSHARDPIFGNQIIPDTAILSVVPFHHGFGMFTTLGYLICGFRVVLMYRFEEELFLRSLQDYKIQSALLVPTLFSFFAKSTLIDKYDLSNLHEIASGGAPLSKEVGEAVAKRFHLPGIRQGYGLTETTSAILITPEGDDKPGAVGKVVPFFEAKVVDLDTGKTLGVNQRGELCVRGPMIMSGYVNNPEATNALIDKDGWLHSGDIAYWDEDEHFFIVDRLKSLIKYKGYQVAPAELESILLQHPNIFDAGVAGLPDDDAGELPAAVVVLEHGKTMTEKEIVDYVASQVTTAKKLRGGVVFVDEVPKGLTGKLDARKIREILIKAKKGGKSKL
Sequence of human Peroxisome Proliferator-activated Receptor alpha (PPARa), PPARA (gene 5465) (Q07869 whole entry, looked up): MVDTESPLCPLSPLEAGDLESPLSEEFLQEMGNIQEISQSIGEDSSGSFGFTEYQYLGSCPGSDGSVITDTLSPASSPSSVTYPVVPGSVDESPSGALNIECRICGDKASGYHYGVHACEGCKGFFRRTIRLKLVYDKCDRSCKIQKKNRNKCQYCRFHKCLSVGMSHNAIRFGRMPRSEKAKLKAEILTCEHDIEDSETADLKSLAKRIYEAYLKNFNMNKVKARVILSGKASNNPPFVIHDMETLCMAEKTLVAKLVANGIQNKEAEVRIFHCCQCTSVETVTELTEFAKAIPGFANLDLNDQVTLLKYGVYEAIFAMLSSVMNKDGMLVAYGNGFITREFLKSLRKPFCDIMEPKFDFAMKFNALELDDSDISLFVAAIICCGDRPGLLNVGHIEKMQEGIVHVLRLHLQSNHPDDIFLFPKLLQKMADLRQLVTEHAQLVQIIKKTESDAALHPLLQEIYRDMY

Consider `CN(C)c1ccc(C(c2ccccc2)c2ccc(N(C)C)cc2)cc1`, for which the AC50 (in general, the concentration giving half of the maximal activity seen) was 31.7 µM (active) in [1], 10.6 µM (active) in test [2], 25.3 µM (active) in test [3] and 22.3 µM (active) in [5]. Also, the call in [4] was inactive.
`CCCCCCC1CCC(=O)O1` (configuration not stated): the molecule was called inactive in test [6] and in test [7].
On to `CN1CCCC1`, for which, in test [8], the outcome was inactive.
With `CN(C)CCC(c1ccc(Cl)cc1)c1ccccn1` (configuration not stated), the AC50 in [1] was 7.29 µM (active); in test [12] it was 24.3 µM (active); in [13] it was 23.9 µM (active); in test [14] it was 23.8 µM (active); in test [15], 27.1 µM (active). The molecule was called inactive in test [9], in test [10], in test [11] and in test [5].
Regarding `O=C1NC(=O)C2CC=CCC12` (configuration not stated), the call in test [16] and in test [17] was inactive.
Take `C=C1CC[C@H]2C[C@@H]1C2(C)C`: the molecule was called inactive in [6].
Regarding `O=C(OCc1ccccc1)c1ccccc1`, in test [18], the result was inactive. Also, the AC50 in test [19] is 20.7 µM (active).
`O=[N+]([O-])c1ccccc1C(F)(F)F`: in test [8], the result was inactive.
Take `Cc1cc(-n2nc3ccc(Cl)cc3n2)c(O)c(C(C)(C)C)c1`: in [5], the molecule was classed as inactive.
On the same count and under the same terms, under `Cc1cccnc1` stands “inactive”.
For the molecule `Cc1cc(C)c(S(=O)(=O)O)cc1N=Nc1cc(S(=O)(=O)O)c2ccccc2c1O`, the molecule was classed as inactive in test [8] and in test [6]. Besides, the half-maximal activity concentration (AC50) in test [2] was 14.5 µM (active); in [3], 13.1 µM (active); in test [4], 2.98 µM (active).
As to `Oc1ccc(Cl)cc1C1CCCC1`, the AC50 in test [16] is 57.8 µM (active).
Turning to `CCCC(=O)OC`, the molecule was classed as inactive in [8].
As to `O=C(O)c1ccccc1C(=O)O`, the result in [8] was inactive.
For the molecule `O=C1NC(=O)[C@@H]2CC=CC[C@H]12`, the molecule was called inactive in test [1].
`CCCCOC(=O)COc1ccc(Cl)cc1Cl`: the molecule was called inactive in [18]. Moreover, the AC50 in test [20] is 9.59 µM (active).
For the molecule `COCCCN`, the molecule was called inactive in test [8].
Consider `Cc1cc2nc3c(=O)[nH]c(=O)nc-3n(C[C@H](O)[C@H](O)[C@H](O)CO)c2cc1C`, for which the molecule was classed as inactive in [16]. For the same molecule, the results for the AC50 in [18] and in [17] were 37.3 µM (active) and 52.7 µM (active), respectively.
For the molecule `CCOC(=O)CC(=O)OCC`, the result in test [18] was inactive.
For the molecule `Cc1cc(O)cc(C)c1Cl`, the molecule was called inactive in test [7]. Moreover, the results for the AC50 in test [20] and in test [19] were 22.3 µM (active) and 7.71 µM (active), respectively.
Take `CCCc1c(OCCCCc2nn[nH]n2)ccc(C(C)=O)c1O`: the outcome in test [16] was inactive.
Regarding `CC(=O)OC(C)(C)Cc1ccccc1`, the call in test [18] and in test [17] was inactive.
`O=C(Oc1ccccc1)c1ccccc1`: the outcome in test [6] and in test [17] was inactive. Also, the results for the AC50 in test [18], in [20] and in [19] were 45.2 µM (active), 8.47 µM (active) and 24.2 µM (active), respectively.
Take `CCC(C)=NO`: the call in test [8] and in test [1] was inactive.
`Oc1cccc2ccccc12`: the outcome in test [8], in test [17] and in [3] was inactive. Besides, the AC50 in test [1] is 21 µM (active); in [2] it was 1.62 µM (active); in test [4] it was 29.9 µM (active); in [20], 4.58 µM (active); in test [19], 3.07 µM (active).
